Test results taken from PubChem BioAssay (EPA / NIEHS).
“And” between values parts separate entries of the source, which are not always exact repeats. Identical values can stand only once. Results filed as inconclusive are left out. Where a structure was tested more than once in an assay, its records may differ in their call. The source made the active and inactive calls. Rule for the calls, unless noted: active = hit-call score of the fitted dose curve at least 0.9, where 1 is the maximum; inactive = score below 0.9.

Columns and labels:
[1] = CCTE_Harrill_HTTr_Viability_MCF7: CCTE's 6-hour Cell Viability Assessment for the High-Throughput Transcriptomics (HTTr) Platform, in MCF-7 cells cultured in DMEM + 10% fetal bovine serum, Harrill Lab (AID 2284010)
Summary of the method: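 MCF-7 cells in DMEM + 10% FBS, 384-well, exposed 6 h to an eight-point dilution series. Membrane integrity scored by high-content imaging of propidium iodide exclusion; bidirectional fit versus DMSO.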

[2] = CCTE_Harrill_HTTr_Apoptosis_MCF7: CCTE's 6-hour Apoptosis Assessment for the High-Throughput Transcriptomics (HTTr) Platform, in MCF-7 cells cultured in DMEM + 10% fetal bovine serum, Harrill Lab (AID 2284011)
Summary of the method: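 Cells are dosed with test chemicals at eight concentrations and imaged 6 hours later for caspase-3/7 activity using a green fluorogenic detection reagent. Activity is fitted in both directions against DMSO controls.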

[3] = CCTE_Harrill_HTTr_CellCount_MCF7: CCTE's Cell Proliferation Assessment for the High-Throughput Transcriptomics (HTTr) Platform, Harrill Lab (AID 2284012; active = hit-call score of the fitted dose curve at least 0.9, where 1 is the maximum;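 note: cells exposed to compound for six hours; intended direction is loss of nuclei count meaning fewer cells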)
Summary of the method: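 MCF7 cells exposed 6 hours to an eight-point dilution series; Hoechst-stained nuclei counted by high-content imaging. Bidirectional curve fitting against DMSO baseline.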

[4] = CCTE_Shafer_MEA_acute_burst_number: CCTE's Neural Acute Assay for Single-Electrode Bursts, Shafer Lab (AID 2284013)
Summary of the method: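 Spontaneous network activity of primary rat cortical neurons was recorded extracellularly on microelectrode arrays at 37 C, with 40-min periods before and during exposure to 0.03-40 uM compound on DIV 13 or 15.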

[5] = CCTE_Shafer_MEA_acute_burst_duration_mean: CCTE's Neural Acute Assay for Mean Burst Duration, Shafer Lab (AID 2284014);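 note: hits are decreases in mean burst duration relative to DMSO controls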
Summary of the method: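 Read-out is the per-well percent change in mean burst duration (first to last spike within a single-electrode burst) between 40-min recordings before and after compound. Cultures were primary rat cortical neurons on MEAs, dosed at 0.03-40 uM on DIV 13 or 15.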

[6] = CCTE_Shafer_MEA_acute_per_burst_spike_number_mean: CCTE's Neural Acute Assay for Average Number of Spikes Per Burst, Shafer Lab (AID 2284015);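 note: hits are decreases in mean spikes per burst versus baseline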
Summary of the method: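 Read-out: percent change in mean spikes per burst, each well's post-exposure 40-min recording versus its own 40-min baseline. Rat cortical cultures, DIV 13 or 15, compounds 0.03-40 uM; DMSO is negative control, loss-of-signal fitting.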

[7] = CCTE_Shafer_MEA_acute_interburst_interval_mean: CCTE's Neural Acute Assay for Mean Interburst Interval, Shafer Lab (AID 2284016);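 note: percent change of mean interburst interval versus each well's own pre-dose baseline; curves fitted for decrease in interburst interval relative to DMSO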
Summary of the method: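 Rat cortical cultures, DIV 13/15; 20 min equilibration, 40 min baseline, compound 0.03-40 uM, 40 min re-recording, 37 C. Spikes detected at 8x rms noise (300-5000 Hz band-pass). Endpoint: % change in interburst interval, fitted in loss direction vs DMSO.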

[8] = CCTE_Shafer_MEA_acute_burst_percentage_mean: CCTE's Neural Acute Assay for Percentage of Spikes in a Burst, Shafer Lab (AID 2284017);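 for AC50: curve fitted for loss of signal so potency reflects decreased burst percentage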
Summary of the method: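 Rat cortical cultures, DIV 13/15, 37 C. Spikes detected at 8x rms noise (300-5000 Hz band-pass). Burst spikes/total spikes averaged across electrodes per well; % change post- vs pre-treatment (40 min each), loss-of-signal fit vs DMSO.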

[9] = CCTE_Shafer_MEA_acute_burst_percentage_std: CCTE's Neural Acute Assay for Standard Deviation of Burst Percentage, Shafer Lab (AID 2284018);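 note: fitted in the negative direction so actives lower burst percentage SD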
Summary of the method: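 Value is percent change from baseline in the across-electrode SD of spikes-in-bursts percentage, wells with >/= 10 active electrodes. Acute 40-min exposure to 0.03-40 uM on DIV 13 or 15 rat cortical cultures, recorded at 37 C after 40-min baseline.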

[10] = CCTE_Shafer_MEA_acute_per_network_burst_spike_number_mean: CCTE's Neural Acute Assay for Average Number of Spikes in a Network Burst, Shafer Lab (AID 2284019);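 for AC50: curve fitted for loss of signal so actives reduce spikes per network burst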
Summary of the method: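 Read-out is mean spike count per network burst, taken as percent change between a 40-min pre-exposure and a 40-min post-exposure recording per well. Rat primary cortical neurons on MEAs at 37 C, DIV 13 or 15; compounds at 0.03-40 uM.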

[11] = CCTE_Shafer_MEA_acute_per_network_burst_spike_number_std: CCTE's Neural Acute Assay for Standard Deviation of Number of Spikes in a Network Burst, Shafer Lab (AID 2284020);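 note: fitted for decrease in spike-number SD versus DMSO so actives lower it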
Summary of the method: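 Spontaneous network activity of primary rat cortical neurons is recorded extracellularly before and after a 40-min compound exposure (0.03-40 uM) at 37 C. The endpoint is the well's percent change in burst spike-number SD.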

[12] = CCTE_Shafer_MEA_acute_per_network_burst_electrodes_number_mean: CCTE's Neural Acute Assay for Mean Number of Electrodes in a Network Burst, Shafer Lab (AID 2284021);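 note: curves fitted for decreases only so hits reduce electrodes per burst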
Summary of the method: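 Cultures of rat cortex neurons were exposed on DIV 13 or 15 to compounds at 0.03-40 uM in at least three wells each. Activity over 40 min before and 40 min after exposure at 37 C gave the percent change in electrodes per network burst.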

[13] = CCTE_Shafer_MEA_acute_network_burst_percentage: CCTE's Neural Acute Assay for Percentage of Network Bursts, Shafer Lab (AID 2284022);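 note: curves fitted for loss so actives lower network burst percentage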
Summary of the method: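 Cortical neurons from rat were grown over microelectrode arrays and used on day 13 or 15 in vitro. Wells with at least 10 active electrodes received test chemical at 0.03-40 uM. Activity during 40 min of exposure was compared with the preceding 40-min baseline.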

[14] = CCTE_Shafer_MEA_acute_cross_correlation_area: CCTE's Neural Acute Assay for Area of Cross Correlation, Shafer Lab (AID 2284024);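 note: area under pooled inter-electrode spike cross-correlation near zero lag as percent change from own baseline; curves fitted for loss of cross-correlation area so actives lower synchrony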
Summary of the method: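 Acute exposure of mature rat cortical networks (day 13 or 15 post-plating) to 0.03-40 uM compound. Spontaneous spiking on MEA, 40 min pre- and post-dose at 37 C.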

[15] = CCTE_Shafer_MEA_acute_cross_correlation_HWHM: CCTE's Neural Acute Assay for Cross Correlation at Half Width at Half Maximum, Shafer Lab (AID 2284026);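 note: percent change per well from pre-dose baseline in spike cross-correlogram half width; hits are a decrease in cross-correlogram half width relative to DMSO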
Summary of the method: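 Primary cortex (rat), MEA, DIV 13/15; compound 0.03-40 uM; 40 min pre + 40 min post at 37 C; spike threshold 8x rms; wells need ≥10 active electrodes; endpoint = % change in cross-correlogram HWHM vs baseline, DMSO negative control.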

[16] = CCTE_Shafer_MEA_acute_synchrony_index: CCTE's Neural Acute Assay for Synchrony, Shafer Lab (AID 2284027);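 note: network synchrony index of spontaneous spiking in primary rat cortical neurons on MEAs; fitted for loss of signal so actives lower synchrony relative to DMSO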
Summary of the method: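 Primary rat cortical neurons on 48-well MEAs, dosed at 0.03–40 uM on DIV 13 or 15. Spikes are recorded for 40 min at 37C before and after exposure, and synchrony index (0–1) is expressed as percent change from baseline per well.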

[17] = CCTE_Shafer_MEA_dev_firing_rate_mean: CCTE's Neural Network Formation Assay for Mean Firing Rate, Shafer Lab (AID 2284031);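 for AC50: curve fitted for loss of firing so AC50 reflects decreased mean firing rate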
Summary of the method: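 Primary rat cortical neurons on 48-well MEA plates, exposed from plating day 0 with dosing renewed on DIV 5 and 9. Mean well firing rate over active electrodes, recorded days 5, 7, 9, 12, summarised as trapezoidal AUC.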

[18] = CCTE_Shafer_MEA_dev_per_burst_spike_percent: CCTE's Neural Network Formation Assay for Percent of Spikes in a Burst, Shafer Lab (AID 2284032);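 note: fitted as a decrease in burst spike percentage below DMSO baseline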
Summary of the method: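 Rat primary cortical neurons on 16-electrode MEA wells, dosed from plating day 0 for 12 days with renewal on DIV 5 and 9; spikes-in-bursts percentage averaged over bursting electrodes, collapsed as AUC across days 5, 7, 9, 12; loss direction versus DMSO.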

[19] = CCTE_Deisenroth_AIME_384WELL_CTox_Active: Cytotoxicity Assessment (CTOX) in CCTE's 384-well Estrogen Receptor Transactivation Assay with AIME metabolic competence (metabolism positive), Deisenroth Lab (AID 2284037; active = hit-call score of the fitted dose curve at least 0.9, where 1 is the maximum;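 note: chemicals first conditioned 2 h by alginate-bound induced rat liver S9 before cells; activity means signal loss indicating cell death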)
Summary of the method: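 Cytotoxicity in VM7Luc4E2 breast cells, 24 hour, measured as protease-substrate fluorescence loss, after 2-hour metabolic conditioning with induced rat hepatic S9 in alginate microspheres. Concentrations 0.002 - 200 uM, 10 points, bidirectional fitting.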

Measured: AC50

CCOC(=O)COc1cc(-c2nn(C)c(OC(F)F)c2Cl)c(F)cc1Cl
inactive: [1] | [2]

O=c1ccc(=O)[nH][nH]1
inactive: [1] | [2] | [3]

CN(C)[C@@H]1C(=O)C(C(N)=O)=C(O)[C@@]2(O)C(=O)C3=C(O)c4c(O)cccc4[C@@](C)(O)[C@H]3[C@H](O)[C@@H]12
active: [18] 50 µM
inactive: all other assays above

CCC(CC)Nc1c([N+](=O)[O-])cc(C)c(C)c1[N+](=O)[O-]
inactive: [1] | [2]

CCCOCC(=Nc1ccc(Cl)cc1C(F)(F)F)n1ccnc1
inactive: [1] | [2] | [3] | [7] | [9] | [12] | [13]
active: [4] 686 nM | [5] 6.29 µM | [6] 2.02 µM | [8] 2.71 µM | [10] 943 nM | [11] 4.42 µM | [14] 440 nM | [15] 1.6 µM | [16] 2.69 µM

CNc1cnn(-c2cccc(C(F)(F)F)c2)c(=O)c1Cl
inactive: [1] | [2] | [3]

CSc1nnc(C(C)(C)C)c(=O)n1N
inactive: [1] | [2]

Cc1cc(C2CC2)nc(Nc2ccccc2)n1
inactive: [1] | [2] | [3]

CCCCOC(=O)c1ccccc1C(=O)O
inactive: [1] | [2] | [3]

CSc1nc(NC(C)C)nc(NC(C)C)n1
inactive: [1] | [2] | [3]

CC[C@H](C)[C@H]1O[C@]2(C=C[C@@H]1C)C[C@@H]1C[C@@H](C/C=C(\C)[C@@H](O[C@H]3C[C@H](OC)[C@@H](O[C@H]4C[C@H](OC)[C@@H](NC)[C@H](C)O4)[C@H](C)O3)[C@@H](C)/C=C/C=C3\CO[C@@H]4[C@H](O)C(C)=C[C@@H](C(=O)O1)[C@]34O)O2
active: [1] 50000 nM | [3] 50000 nM | [4] 7.43 nM and 28.2 nM | [5] 38.2 µM and 1.5 µM | [6] 26.5 nM and 1.5 µM | [7] 26.1 nM and 2.28 µM | [8] 26.6 nM and 37.8 nM | [9] 48.5 nM and 2.98 µM | [10] 22.5 nM and 1.91 µM | [11] 23.7 nM and 1.5 µM | [12] 615 nM and 8.88 µM | [13] 43 nM and 1.55 µM | [14] 6.26 nM | [15] 25.5 nM and 47.5 nM | [16] 37.6 nM and 751 nM | [17] 6.97 nM and 2.42 nM | [18] 88.8 nM and 3.52 nM
inactive: [2] | [14]

CCCCSP(=O)(SCCCC)SCCCC
inactive: [1] | [2]
active: [17] 66.3 µM and 11.5 µM | [18] 31.1 µM and 49.9 µM

CCC(=O)Nc1ccc(Cl)c(Cl)c1
active: [19] 19800 nM
inactive: [1] | [2]
